# Test results reported in publication PMC7819943, “Rice protein-binding microarrays: a tool to detect cis-acting elements near promoter regions in rice”.
# The full ranking holds about 68,000 sequences; the median of “fluorescence intensity (a.u.)” is about 9,100, and the highest 2% start at about 16,000. This is one part of a sample in which the highest values are shown more often than they occur.
# Molecular target: OsWRKY34 (Oryza sativa, UniProt Q0JBA9 1-250)
# Test: protein-binding microarray (RPBM); PBS, 2% BSA, 51.3 ng/ul salmon testes DNA, 50 uM zinc acetate, 200 nM TF, 25 C, 1 h; high values mean tight binding
# Conditions: protein: recombinant; tags: N-terminal polyhistidine and DsRed monomer fusion (pET32a); label: CyDye5-dUTP incorporated in the synthesized complementary strand; 3' TTTTT single-stranded linker to array surface; dsDNA, one strand shown
# Method in brief: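 A custom Agilent array was converted to double-stranded form by primer extension with Cy5-dUTP and blocked with 2% BSA. Protein at 200 nM in PBS with 2% BSA, salmon testes DNA and 50 µM zinc acetate was applied for 1 h at 25 °C, followed by washing. The proteins were polyhistidine–DsRed N-terminal fusions of transcription factors, expressed in E. coli BL21-CodonPlus and Ni–NTA-purified. The binding signal is per-feature fluorescence intensity (arbitrary units) from an Axon 4000B scanner.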
# OsWRKY34, sequence (Q0JBA9 entry or part of it): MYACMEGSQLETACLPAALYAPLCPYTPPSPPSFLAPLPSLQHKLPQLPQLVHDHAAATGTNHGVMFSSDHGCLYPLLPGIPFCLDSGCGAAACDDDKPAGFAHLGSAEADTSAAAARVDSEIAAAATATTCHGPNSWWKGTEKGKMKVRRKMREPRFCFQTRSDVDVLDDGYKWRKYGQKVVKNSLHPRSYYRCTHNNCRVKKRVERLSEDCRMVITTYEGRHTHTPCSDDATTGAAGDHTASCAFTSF
row,Sequence,binding signal
1,GTCGGCGCCCATAGTTTTTTTCCGCAAGGGTTTTCTACGTCGGAGTCACCTAGTGCAG,8810 fluorescence intensity (a.u.)
2,GGTTTGTTTGTCGTTCATGTGACGAGCGCATCCGTTTTCCCGGAGTCACCTAGTGCAG,9140 fluorescence intensity (a.u.)
3,ACTTTTTAGTGCGTATTTGACTATTCGTCTTATTTAAAAACGGAGTCACCTAGTGCAG,9800 fluorescence intensity (a.u.)
4,TGGGTGGGTGCGGCGTGGAGTGACGTGGCGGCGGGTGTGGCGGAGTCACCTAGTGCAG,8590 fluorescence intensity (a.u.)
5,GTGGGGTCGGGTACTCGCGTGGGCCCACCTGGCCGGTCAACGGAGTCACCTAGTGCAG,10200 fluorescence intensity (a.u.)
6,TGCATCTCGCCTTATCCCCGCGCCGGCGCTAGGCGAATCGCGGAGTCACCTAGTGCAG,8340 fluorescence intensity (a.u.)
7,CTTCAACTTTCTCGTTTTCCGTCAGCACGCTTTCCAAACTCGGAGTCACCTAGTGCAG,9080 fluorescence intensity (a.u.)
8,AGAGATCGGGGTTTGGTTTTTTGGAGGGGAGAGCGGAGTGCGGAGTCACCTAGTGCAG,10200 fluorescence intensity (a.u.)
9,AAATGTTACAATCATGCTCCAAACTCACACCTTGTTTAACCGGAGTCACCTAGTGCAG,8540 fluorescence intensity (a.u.)
10,TACCCACACACACACAAGAACACGCGCCACATTTGTCATTCGGAGTCACCTAGTGCAG,10900 fluorescence intensity (a.u.)
11,GGTTATTTATTTTTATTGGTTTCCCCATTACTGTTGACAGCGGAGTCACCTAGTGCAG,8360 fluorescence intensity (a.u.)
12,ATATTTGACGCCGTTGACTTTTTTAAACATGTTTGACCGTCGGAGTCACCTAGTGCAG,44400 fluorescence intensity (a.u.)
13,GTGGGTATGGTTGACTTGACGGACGTACTACTCCATACTACGGAGTCACCTAGTGCAG,8190 fluorescence intensity (a.u.)
14,AGTCAAATTTGTTTTTTTTCGTTGCAACTTGTATAATTTACGGAGTCACCTAGTGCAG,9430 fluorescence intensity (a.u.)
15,TCTTTTGTCACATCTTTATAATATTGCCCATGGCACATACCGGAGTCACCTAGTGCAG,8490 fluorescence intensity (a.u.)
16,CCACTCACCACGCGCGCTGCCCGCTTGCCTCCTCTGCCCACGGAGTCACCTAGTGCAG,10200 fluorescence intensity (a.u.)
17,ATTTCTAGTCATGCCCGATAACCACTCCGGCACGACCACGCGGAGTCACCTAGTGCAG,8150 fluorescence intensity (a.u.)
18,CACACACACCGATCTTTTCATTCATTCTTTTCTTTCTTTTCGGAGTCACCTAGTGCAG,18700 fluorescence intensity (a.u.)
19,AGGTGGTGGTGGAGGTGGAGGTGGCGGTGGAGGTGGAGGGCGGAGTCACCTAGTGCAG,38600 fluorescence intensity (a.u.)
20,GTGAGGTGGGGTGGTGTGGCTTCTGCTGCTGCTGCTACTGCGGAGTCACCTAGTGCAG,15100 fluorescence intensity (a.u.)
21,GGAATTTCTCAGCTCACACGAGTCACGGACCCACCACCACCGGAGTCACCTAGTGCAG,8960 fluorescence intensity (a.u.)

row,Sequence,binding signal
1,TCCTCATCTTGTGCTCTCAAGTGTTTTAAGTGCTCTCTTTCGGAGTCACCTAGTGCAG,10500 fluorescence intensity (a.u.)
2,GGAGGAGGAGGAGGGAGAGGGTGGTGTAGTGGGAGCGGCCCGGAGTCACCTAGTGCAG,8170 fluorescence intensity (a.u.)
3,GGTGGTGTTGTTGGTGGTGCAGTTCTTGGAGTCACATGGTCGGAGTCACCTAGTGCAG,10300 fluorescence intensity (a.u.)
4,TCGCCTATCTCTCTATCTCTTTCGCCACCGCTTGCCTCTCCGGAGTCACCTAGTGCAG,9030 fluorescence intensity (a.u.)
5,AGAGGTTTGGGGTTGGTTCATCTCGCGGGCTTGGGCGGCGCGGAGTCACCTAGTGCAG,14400 fluorescence intensity (a.u.)
6,TCTTCGGCCTCTCCGCCTCCGCCATTGACAGCGTTGACCACGGAGTCACCTAGTGCAG,18300 fluorescence intensity (a.u.)
7,CGCTGCGCTGCCGGTCCATTTCTAGAAGCCCTCGCGCTCCCGGAGTCACCTAGTGCAG,9130 fluorescence intensity (a.u.)
8,GGCGGCGGCGGCGGCGGTGGTGGTGAGGAGGAGGAGGAGGCGGAGTCACCTAGTGCAG,10700 fluorescence intensity (a.u.)
9,GCGATGGGAGGTGGGCGACGCGAGGGAGAGGGGAGAGGGGCGGAGTCACCTAGTGCAG,18500 fluorescence intensity (a.u.)
10,TCATCAATGTCGACTTCTGTTTTGAAGTCGCTTTTTCATCCGGAGTCACCTAGTGCAG,9100 fluorescence intensity (a.u.)
11,TCCTCGCCGACGGCGTGCCGGCTCACGTTGCACCTCACCGCGGAGTCACCTAGTGCAG,8210 fluorescence intensity (a.u.)
12,CATGTCCAACGTTTGACCATTTGCCTTATTTAAAATTTTTCGGAGTCACCTAGTGCAG,9250 fluorescence intensity (a.u.)
13,GTGCTCGGCTCCTCTCTCAGTAGCTTGTATGTGTCAGTTGCGGAGTCACCTAGTGCAG,10500 fluorescence intensity (a.u.)
14,TTTCTTCATTTCATGATTGTATATTCTGGTGTTTTTGTGGCGGAGTCACCTAGTGCAG,9250 fluorescence intensity (a.u.)
15,TTTTGGGGTGGGTTTTGGTATCTGATGCTTACGGGCATCTCGGAGTCACCTAGTGCAG,18100 fluorescence intensity (a.u.)
16,TAAGCACAGTTGACTTTTTTTTTGGTGTGTTCCGGTGTATCGGAGTCACCTAGTGCAG,20900 fluorescence intensity (a.u.)
17,ACTATTTGGATATCCCATTCCAACGCCATTGCCCTCTGTTCGGAGTCACCTAGTGCAG,8280 fluorescence intensity (a.u.)
18,GGGTTGGTCCGCGTTCTTGCCTCCTGGTTGGCCGATGTTTCGGAGTCACCTAGTGCAG,15700 fluorescence intensity (a.u.)
19,TTGACTTTGTTTAAAGTCAAACTGCTTCAAGTTTGACTAACGGAGTCACCTAGTGCAG,9550 fluorescence intensity (a.u.)
20,AGTTGTCCTGCTTTTTTGCTTTCCTAATCTGTTTCCATTTCGGAGTCACCTAGTGCAG,13300 fluorescence intensity (a.u.)
21,AGGAGGTGGTGGGTGGTGGTGGCTGCGGCTTGGCGCGATGCGGAGTCACCTAGTGCAG,9400 fluorescence intensity (a.u.)
